From PubChem
Sm TGR inh: inhibitors of Schistosoma mansoni thioredoxin glutathione reductase; Q962Y6; purified TGR, DTNB reduction, TNB absorbance 405 nm; Potency, µM (top dose mostly 114 µM), for the others: at the top dose activity change, negative = inhibition, hits mostly inhibitors; 360,000 compounds, 3% hits; note: potency is the fitted concentration of half-maximal effect; % is set by controls: 0 for no effect and ±100 for the full control effect; nearly all actives have a fitted effect of over 60% in size
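TGR 20 nM + NADPH 100 uM (dispensed conc.), cpd preinc 15 min RT; start with NADPH (500 uM addition) then DTNB (15 mM addition). Kinetic TNB absorbance, 405 nm filter. Four-parameter Hill fit across titration.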
Pf growth 48h: P. falciparum growth inhibition at 48 hours (one generation); 310,000 compounds, 5.9% hits; P. falciparum luciferase growth in erythrocytes, 48 h; Potency, µM (doses to about 28.7 µM), for the others: at the top dose activity change, negative = inhibition, hits mostly inhibitors; note: potency is the fitted concentration of half-maximal effect; % is set by controls: 0 for no effect and ±100 for the full control effect
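Parasite viability was followed by luminescence of a genomically integrated firefly luciferase. Cultures held 0.1% parasitemia at 2% hematocrit (final), incubated under 5% CO2 at 37 C.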
HCMV antiviral: blocks human cytomegalovirus replication; HFF cells, HCMV-luciferase reporter, 72 h; active compounds read low; activity change, negative = inhibition, % at 57.5 µM; 410,000 compounds, 4.5% hits; in the data active = activity change below about -60%; inconclusive = no clear call, values can overlap the other calls; inactive = above about -39%; note: % is set by controls: 0 for no effect and ±100 for the full control effect
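HFF cells seeded 16 h at 37C, treated with compounds, infected with luciferase-reporter HCMV at MOI 1 PFU/cell; luciferase read at 72 h post infection, normalized to buffer-only and Salinomycin controls.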
SARS PLpro yeast: SARS-CoV PLP inhibition in yeast. 330,000 compounds, 0.19% hits. S. cerevisiae expressing SARS-CoV PLpro, growth rescue. Potency, µM (doses to about 32.9 µM), without a hit: at the highest dose activity, positive = growth rescue, actives largely listed as activators; calls by dose curve; note: potency is the fitted concentration of half-maximal effect; 0% is about no effect; nearly all actives have a fitted effect of over 55% in size
Pf growth 96h: P. falciparum growth inhibition at 96 hours; 320,000 compounds, 6.9% hits; Potency, µM (highest dose often 28.7 µM), for inactives: top-dose activity change, negative = inhibition, usual class: inhibitors; AID 504834; P. falciparum luciferase reporter growth, 96 h; note: potency is the fitted concentration of half-maximal effect; % is set by controls: 0 for no effect and ±100 for the full control effect
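Delayed-death screen, second-generation endpoint: infected erythrocytes, 2% hematocrit, 0.05% parasitemia final; 96 hours at 37 C, 5% CO2; luciferase detection reagent; luminescence decrease equals reduced growth.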
HCV inhibitor: HCV inhibition; 340,000 compounds, 3.4% hits; Huh7.5.1 HCVcc-Cre infection, luciferase reporter, 44 h; Potency, µM (highest dose often 41.8 µM), inactives show at the top dose activity change, negative = inhibition, usual class: inhibitors; note: potency is the fitted concentration of half-maximal effect; % is set by controls: 0 for no effect and ±100 for the full control effect
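1,000 cells/well; 4 h culture; + compound; + HCVcc-Cre (~0.5 moi); 44 h; luciferase substrate, RT 15 min; read 15 sec.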
Active calls of the source: *; ? = inconclusive; . = no result shown; + = active, no number; ! = a repeat was not active; [ ] = remark or other dose. Most compounds without a hit are left out; they make up all but 15% or so of the library. Unless noted, calls come from the whole dose curve; as a rule, active = well fitted curve in the direction sought with a large enough effect; inconclusive = small, poorly fitted or top-dose-only effect, or another doubt; inactive = no such curve, though single readings can be large; an effect the other way counts as inactive or inconclusive.

SMILES	Sm TGR inh	Pf growth 48h	HCMV antiviral	SARS PLpro yeast	Pf growth 96h	HCV inhibitor
CCCC(=O)Nc1nc(C)c(-c2csc(Nc3ccccc3OC)n2)s1	-11%	?	?	?	13µM*	?
COC(=O)Cc1ccc(NC(C)=O)cc1	-2%	20%	5	0%	42%	9%
CSc1nc2ccc(S(=O)(=O)N(C)C)cc2s1	0%	.	?	10%	12µM*	13%
CC(=O)N1CCc2ccc(S(=O)(=O)Nc3ccccc3Cl)cc21	9%	-1%	-17	1%	30%	0%
O=C1COc2ccc(C(=O)COC(=O)c3ccc(Cl)cc3[N+](=O)[O-])cc2N1	-15%	5%	-7	0%	5%	-8%
O=C(NCCNS(=O)(=O)c1ccccc1Cl)c1cc(OCC(F)(F)F)ccc1OCC(F)(F)F	8%	?	19	-5%	12µM*	3%
O=C1NCCCN1C1OC(CO)C(O)C1O (centres undefined)	.	.	-14	.	.	.
CCOC(=O)[C@H]1[C@H]2COc3ccc(OC)cc3[C@@H]2N2C(=O)CN(Cc3ccc(Cl)cc3)C(=O)[C@@]12C	5%	15µM*	4	1%	?	?
Cc1cccc(-n2c(SCC(=O)O)nc3sc4c(c3c2=O)CCCC4)c1	14%[57.1 µM]	-8%	-17	-2%	33%	8%
O=C(Nc1ccncc1)c1cccc(S(=O)(=O)N2CCc3ccccc32)c1	2%	10µM*	-77*	3%	?	8.9µM*
COc1ccc2nc(NC(=O)C3CCN(S(=O)(=O)c4cccs4)CC3)sc2c1	-1%	13µM*	-97*	-3%	.	10µM*
COc1ccc(OC)c(NC(=O)c2ccc3c(c2)C(=O)N(CC2CCCO2)C3=O)c1 (centres undefined)	6%	23%	-66*	0%	9%	-2%
CC(=O)N1CCc2cc(S(=O)(=O)NCCC(=O)NCCc3ccc(Cl)cc3)ccc21	2%	?	-75*	-1%	3%	?
Cc1ccnc(NC(=S)NC(=O)/C=C/c2ccccc2)c1	-12%	52%	22	-1%	30%	-9%
CC1CC(C(F)(F)F)n2nc(C(=O)O)cc2N1 (centres undefined)	1%	4%	-12	-2%	.	13%
Cc1c(C(=O)NC(C)c2ccccc2)c(-c2ccccc2)nn1-c1ccccc1 (centres undefined)	1%	10µM*	-3	-11%	?	-2%
Cc1ccccc1OCC(=O)Nc1ccc2[nH]ncc2c1	-17%	23%	-16	-4%	12µM*	-16%
O=c1[nH]c(CSc2ncccn2)nc2c1cnn2-c1ccccc1	-9%	14%	62	5%	0%	-9%
C/C(=N/Nc1cc(-c2ccccc2)nc(-c2ccccc2)n1)c1ccc(O)cc1	2%	?	-65*	-61%	?	?
NS(=O)(=O)c1ccc(NC(=O)/C(=C/c2ccncc2)NC(=O)c2ccccc2)cc1	-1%	1%	22	-1%	-27%	?
O=C(NCCN1CCOCC1)c1ccc(Cl)c(S(=O)(=O)N2CCCCC2)c1	1%	-4%	-20	0%	?	.
CN1/C(=C\C(=O)CSc2nnc(NCc3ccccc3)s2)C(C)(C)c2ccccc21	-7%	7.4µM*	?	-25%	6.6µM*	?
COc1cc(/C=C2\CCC(C3CCCC3)C2=O)ccc1OC(C)C (centres undefined)	-20%	2.1µM*	0	-1%	?	4%
O=C(Cn1c(O)c(N=NC(=O)c2ccncc2)c2ccccc21)Nc1ccccc1	-4%	72%	36	0%	103%	-10%
O=C1C(=O)N(CCCN2CCOCC2)C(c2ccc([N+](=O)[O-])cc2)/C1=C(/O)c1ccc2c(c1)OCO2 (centres undefined)	-25%	-22%	-7	-3%	?	14%
SMILES	Sm TGR inh	Pf growth 48h	HCMV antiviral	SARS PLpro yeast	Pf growth 96h	HCV inhibitor
O=C(NCc1ccccn1)Nc1cc(Cl)ccc1Cl	-8%	8%	-67*	.	?	4%
CCCCn1c(=O)[nH]c(=O)c2c1nc(Cn1ncc(Cl)c(Cl)c1=O)n2CCC	18µM*	?	-100*	2%	?	10µM*
Cc1cc(-n2c(C)cc(C(=O)COc3cc(F)ccc3[N+](=O)[O-])c2C)no1	5%	9.3µM*	?	5%	?	?
Cc1cccc(NC(=O)CSc2ccc(-c3ccccn3)nn2)c1C	-1%	-7%	-30	2%	?	-10%
CC1=C(n2c(=O)c(-c3ccccc3)nc3ccccc32)C(=O)Nc2ccccc2N1	.	.	17	.	.	.
CCOc1c(Cl)cc(CNCC(C)C)cc1OC	-1%	.	23	3%	16%	-16%
O=c1[nH]c2ccccc2cc1CN(c1ccccc1)S(=O)(=O)c1ccccc1	6%	-9%	-64*	14%	7%	3%
COc1ccccc1OCC(=O)Nc1cc(S(=O)(=O)N2CCOCC2)ccc1N1CCCCC1	.	.	-18	-10%	.	13µM*
O=C(Nc1cc(S(=O)(=O)N2CCOCC2)ccc1N1CCOCC1)c1ccc([N+](=O)[O-])s1	.	.	?	2%	.	13µM*
COc1cc(NS(=O)(=O)c2ccc(N)cc2)nc(OC)n1	-9%	-7%	35	13%	0%	-1%[8.37 µM]
COc1cc(NC(=O)c2cc(S(=O)(=O)N3CCCCC3)ccc2N2CCOCC2)cc(OC)c1	5%	?	-17	9%	?	-2%
CCOC(=O)c1ccc(NC(=S)Nc2ccc(C)cc2)cc1	.	4%	-36	-2%	-1%	?
COc1ncccc1-c1ccc2nncn2c1	.	.	7	.	.	.
O=C(NCCc1ccco1)C(=O)NCC1OCCCN1S(=O)(=O)c1cc(F)ccc1F (centres undefined)	-13%	-3%	17	0%	2%	18%
COC(=O)CSc1nc(N2CCOCC2)c2c(c1C#N)CC(C)(C)N(C)C2	-18%	-13%	-23	0%	.	-24%
COC(=O)COc1ccc(/C=C2/NC(=O)N(CC(=O)OC)C2=O)cc1	13%	-40%	6	-7%	?	?
COc1ccc(/C=C/C(=O)c2nc3ccccc3n2CC(=O)c2ccc(OC)cc2)cc1	11%	10µM*	19	2%	-186%	-18%
Cc1nnc(-c2ccc(N3CCOCC3)c([N+](=O)[O-])c2)o1	-5%	-1%	.	2%	-9%	-7%
COc1ccccc1CNc1nc2ccccc2n1CCN1CCCCC1	2%	?	?	4%	?	?
